Common to all, as to assay type: functional
Assay [1] has as its system Plasmodium falciparum. As to the kind of experiment: GSK_TCMDC: Inhibition of Plasmodium falciparum 3D7 in whole red blood cells, using parasite LDH activity as an index of growth. Test compounds present at 2uM.
For assay [2], the system named is Plasmodium falciparum. As to the kind of experiment: GSK_TCMDC: Inhibition of Plasmodium falciparum Dd2 in whole red blood cells, using parasite LDH activity as an index of growth. Test compounds present at 2uM.
For another assay, the system named is HepG2. The assay is described as follows: GSK_TCMDC: Percent inhibition of human HepG2 cell line. Test compounds present at 10uM.

Values joined by “and” are separate entries in the source; they are usually repeats but may differ in a detail not shown here. Equal entries are not always repeated.

`C#CCOc1ccc(CC(C)NCC(O)c2cccc(C(F)(F)F)c2)cc1` (stereo not given): the Inhibition (as a rule, the relative decrease from the control value, in per cent) with Plasmodium falciparum [1] is 93% and 90%; in the assay on Plasmodium falciparum [2], 84% and 74%.

As for `CC(=O)C1(c2ccccc2)CCN(CCC2(c3ccc(Cl)c(Cl)c3)CN(C(=O)C3CCCC3)CCO2)CC1` (stereo not given), the Inhibition was 88% in the assay with Plasmodium falciparum [1], 70% with Plasmodium falciparum [2] and 11% in the assay with HepG2.

As for `Br.COC(=O)c1ccc(CC(C)NCC(O)c2cccc(OC(F)(F)F)c2)cc1` (stereo not given), the Inhibition in the assay with Plasmodium falciparum [1] worked out at 98%; in the assay on Plasmodium falciparum [2] it was 67%; in the assay on HepG2 it was 2%.

Turning to `CC(Cc1ccc(OCCCCOc2ccccc2)cc1)NCCCc1nc2ccccc2[nH]1` (stereo not given), the Inhibition in the assay with Plasmodium falciparum [1] is given as 97%; in the assay on Plasmodium falciparum [2], 67%; with HepG2 it was 99%.

As to `CN(c1ccc(NC(=O)CCOc2ccccc2)cc1)C1CCN(Cc2cccc(O)c2)CC1.O=C(O)C(F)(F)F`, the Inhibition in the assay on Plasmodium falciparum [1] was 89%; in the assay with Plasmodium falciparum [2] it was 0%; in the assay with HepG2, 18%.

For the compound `CN1CC=C(c2c[nH]c3ccc(C(=O)c4nccs4)cc23)CC1`, the Inhibition is 89% in the assay with Plasmodium falciparum [1] and 73% in the assay with Plasmodium falciparum [2].

As for `CN(c1cc(NC(=O)c2ccc(F)cc2)ccn1)C1CCN(Cc2cccc(C#N)c2)CC1.O=C(O)C(F)(F)F`, the Inhibition in the assay on Plasmodium falciparum [1] was determined as 97%; with Plasmodium falciparum [2], 83%; with HepG2 it was 73%.

In the case of `N=C(N)NC(=O)Nc1ccc([N+](=O)[O-])c(Cl)c1`, the Inhibition in the assay on Plasmodium falciparum [1] stood at 90%; in the assay with Plasmodium falciparum [2], 12%.

With `O=C(Nc1cc(C(F)(F)F)cc(C(F)(F)F)c1)NC1CCC(CN2CCC(c3c[nH]c4ccccc34)CC2)CC1` (stereo not given), the Inhibition was 97% and 100% with Plasmodium falciparum [1]; 98% and 72% with Plasmodium falciparum [2].

`O=C(Nc1ccccc1OC(F)(F)F)NC1CCC(CN2CCC(c3c[nH]c4ccccc34)CC2)CC1` (stereo not given): the Inhibition is 100% and 99% with Plasmodium falciparum [1]; 60% and 70% with Plasmodium falciparum [2]; 33% and 35% in the assay on HepG2.

For `CN1CC(c2ccc(Cl)c(Cl)c2)OC1=N.I` (stereo not given), the Inhibition in the assay with Plasmodium falciparum [1] came to 99%; in the assay on Plasmodium falciparum [2], 3%.

Regarding `O=C(/C=C/c1ccc(F)c(C(F)(F)F)c1)N1CCC(CN2CCC(c3c[nH]c4ccccc34)CC2)CC1`, the Inhibition in the assay on Plasmodium falciparum [1] came out at 98%; in the assay on Plasmodium falciparum [2] it was 1%; with HepG2, 23%.

Take `COc1ccc(OC)c(C=CC(=O)NC2CCC(CN3CCC(c4c[nH]c5ccccc45)CC3)CC2)c1` (stereo not given): the values for the Inhibition in the assay with Plasmodium falciparum [1], in the assay on Plasmodium falciparum [2] and with HepG2 were 98%, 62% and 43%, respectively.

As for `COc1ccc(C(=O)c2ccc3[nH]cc(C4=CCN(C)CC4)c3c2)cc1`, the Inhibition stood at 88% in the assay with Plasmodium falciparum [1] and 55% in the assay on Plasmodium falciparum [2].

Turning to `CCc1ccc(CC(C)NCC(O)c2ccccc2)cc1.O` (stereo not given), the Inhibition with Plasmodium falciparum [1] was 89%; with Plasmodium falciparum [2] it was 77%; in the assay on HepG2, 0%.

In the case of `CCOC(=O)c1c(CN2CCN(C)CC2)n(Cc2ccccc2)c2cc(Br)c(O)cc12`, the values for the Inhibition with Plasmodium falciparum [1], in the assay on Plasmodium falciparum [2] and with HepG2 were 100%, 46% and 11%, respectively.

For `COc1ccc(C(=O)C2CC2CN2CC=C(c3c[nH]c4ccccc34)CC2)cc1` (stereo not given), the Inhibition worked out at 95% in the assay on Plasmodium falciparum [1], 89% in the assay with Plasmodium falciparum [2] and 12% with HepG2.

In the case of `O=C(NC1CCC(CN2CCC(c3c[nH]c4ccccc34)CC2)CC1)c1ccc(-c2cc(C(F)(F)F)ccc2Cl)o1` (stereo not given), the Inhibition in the assay with Plasmodium falciparum [1] turned out to be 100%; with Plasmodium falciparum [2], 34%; with HepG2, 5%.

Regarding `COc1ccc(C[C@@H](C)NC[C@H](O)c2cccc(Cl)c2)cc1F`, the values for the Inhibition in the assay with Plasmodium falciparum [1], in the assay on Plasmodium falciparum [2] and in the assay on HepG2 were 89%, 75% and 6%, respectively.

As for `O=C(NC1CCC(CN2CCC(c3c[nH]c4ccccc34)CC2)CC1)C1(O)c2ccccc2-c2ccccc21` (stereo not given), the Inhibition was determined as 85% in the assay on Plasmodium falciparum [1], 46% in the assay with Plasmodium falciparum [2] and 22% in the assay with HepG2.

On to `C[C@@H]1C[C@@H]([C@H](O)CC2CC(=O)NC(=O)C2)C(=O)[C@@H](C)C1` [CYCLOHEXIMIDE], for which the Inhibition in the assay with Plasmodium falciparum [1] is given as 96%; in the assay on Plasmodium falciparum [2], 87%; with HepG2 it was 46%.

For the compound `CS(=O)(=O)Nc1ccc2[nH]cc(C3CCN(CC4CCN(C(=O)/C=C/c5ccc(Cl)c(Cl)c5)CC4)CC3)c2c1`, the Inhibition was determined as 100% in the assay with Plasmodium falciparum [1], 92% in the assay on Plasmodium falciparum [2] and 27% in the assay with HepG2.

Turning to `CCC1(C)CC(CCNCc2ccccc2O)(c2ccc(F)cc2)CCO1` (stereo not given), the figures for the Inhibition in the assay with Plasmodium falciparum [1], in the assay with Plasmodium falciparum [2] and with HepG2 were 98%, 32% and 20%, respectively.

`CCC1=C[C@@H]2CN(C1)Cc1c([nH]c3ccccc13)[C@@](C(=O)OC)(c1cc3c(cc1OC)N(C)[C@H]1[C@@](O)(C(=O)OC)[C@H](O)[C@]4(CC)C=CCN5CC[C@]31[C@@H]54)C2.O=S(=O)(O)O`: the Inhibition is reported as 98% with Plasmodium falciparum [1] and 99% with Plasmodium falciparum [2].

Take `CC(C)CNCc1cccc(-c2ccc(CN(C(=O)Nc3ccccc3)C3CCN(Cc4ccccc4)CC3)cc2)c1.O=C(O)C(F)(F)F`: the results for the Inhibition in the assay on Plasmodium falciparum [1], in the assay on Plasmodium falciparum [2] and in the assay with HepG2 were 100%, 61% and 41%, respectively.

Consider `CC(=O)N(Cc1ccccc1-c1ccc(CNCCc2ccccc2)cc1)C1CCN(Cc2ccccc2)CC1.O=C(O)C(F)(F)F`, for which the Inhibition with Plasmodium falciparum [1] is 100%; with Plasmodium falciparum [2], 85%; in the assay with HepG2, 24%.

For the compound `CC(Cc1ccc(NC(=O)CCNCc2ccccc2)cc1)NCCc1cccc(Cl)c1` (stereo not given), the Inhibition in the assay on Plasmodium falciparum [1], with Plasmodium falciparum [2] and in the assay on HepG2 was 100% each time.

Regarding `CCC(C)(C)NC(C)C(O)c1ccc(C(F)(F)F)cc1.Cl` (stereo not given), the results for the Inhibition with Plasmodium falciparum [1] and with Plasmodium falciparum [2] were 97% and 90%, respectively.

Consider `CCCCCCCn1c(=O)c(C(=O)Nc2c(C)cccc2C)c(O)c2ccccc21`, for which the Inhibition with Plasmodium falciparum [1] amounted to 90%; in the assay on Plasmodium falciparum [2] it was 42%; in the assay on HepG2, 6%.

For the compound `CC(C)(C)c1ccc(Cn2nc(C(=O)N3CCN(C(=O)C4CCCO4)CC3)c3ccccc32)cc1` (stereo not given), the Inhibition is on record as 90% in the assay with Plasmodium falciparum [1], 83% with Plasmodium falciparum [2] and 0% with HepG2.

For the compound `CC(=O)C1(c2ccccc2)CCN(CCC2(c3ccc(Cl)c(Cl)c3)CN(C(=O)Nc3cc(F)cc(F)c3)CCO2)CC1` (stereo not given), the Inhibition was found to be 86% in the assay on Plasmodium falciparum [1], 20% with Plasmodium falciparum [2] and 2% with HepG2.
